High-throughput results from PubChem.
RXFP1 ag: agonists of human relaxin receptor RXFP1. Q9HBX9. HEK293T-RXFP1 cAMP TR-FRET, 30 min; response scale: percent of porcine relaxin response, buffer zero. Potency, µM (highest dose often 57.5 µM), hits mostly activators. 370,000 tested, 0.3% active. AID 2676; active = well fitted activation curve with a large enough effect; inconclusive = small, poorly fitted or top-dose-only effect; also: nearly all actives have a fitted effect of over 60% in size
Target sequence (Q9HBX9 whole entry, looked up): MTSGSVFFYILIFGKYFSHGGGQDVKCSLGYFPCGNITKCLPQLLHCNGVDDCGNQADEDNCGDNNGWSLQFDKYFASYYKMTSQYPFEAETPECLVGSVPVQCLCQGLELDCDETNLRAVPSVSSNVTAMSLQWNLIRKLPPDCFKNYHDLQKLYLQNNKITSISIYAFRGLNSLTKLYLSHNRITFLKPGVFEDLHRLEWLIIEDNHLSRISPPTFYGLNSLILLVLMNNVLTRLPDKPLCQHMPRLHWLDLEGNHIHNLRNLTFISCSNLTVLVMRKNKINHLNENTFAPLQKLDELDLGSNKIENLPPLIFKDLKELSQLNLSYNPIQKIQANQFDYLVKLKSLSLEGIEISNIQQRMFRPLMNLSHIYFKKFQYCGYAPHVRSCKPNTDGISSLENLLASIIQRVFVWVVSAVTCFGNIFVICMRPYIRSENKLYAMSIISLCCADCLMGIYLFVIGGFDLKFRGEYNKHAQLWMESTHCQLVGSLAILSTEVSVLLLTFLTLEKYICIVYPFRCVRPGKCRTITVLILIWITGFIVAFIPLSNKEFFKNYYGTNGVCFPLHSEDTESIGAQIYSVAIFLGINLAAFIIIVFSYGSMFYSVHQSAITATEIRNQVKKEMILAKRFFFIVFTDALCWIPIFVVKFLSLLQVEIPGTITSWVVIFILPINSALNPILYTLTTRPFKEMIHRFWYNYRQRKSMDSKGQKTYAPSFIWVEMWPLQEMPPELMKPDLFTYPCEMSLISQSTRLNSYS
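HEK293T cells stably expressing RXFP1 were pretreated with the PDE4 inhibitor Ro 20174, exposed to compounds for 30 min at 37C, lysed, and cAMP was read by TR-FRET. Data normalized to buffer (basal) and 29 nM porcine relaxin (100%).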
RXFP1 antag: RXFP1 (human) relaxin receptor antagonism; activity change, negative = inhibition, % at 57.5 µM; Q9HBX9; AID 1259400; HEK293-RXFP1, relaxin-stimulated cAMP HTRF, 30 min; hits give low values; 350,000 tested, 0.59% active;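 active = activity change of -60% or lower, but not beyond a set lower limit; inconclusive = change between -60% and -40%, or beyond the set limit; inactive = change above -40%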
gsp antag: antagonizes gsp, the McCune-Albright syndrome mutation. gsp-mutant cells, cAMP HTRF, 30 min. Potency, µM (doses to about 76.9 µM), actives largely listed as inhibitors. 340,000 tested, 0.4% active; calls by dose curve; cell line not stated here;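 also: intracellular cAMP measured with PDE inhibitor Ro 20-1724 present during compound exposure; nearly all actives have a fitted effect of over 65% in size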
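Cells in G418 medium, seeded 16-24 h, 37C; buffer exchange to DPBS + 1 mM CaCl2, 0.5 mM MgCl2, 0.05% BSA; cpds in DMSO + […] (300 uM stock), 30 min 37C; HTRF cAMP detection.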
gsp agonist: activates gsp, the McCune-Albright syndrome mutation; gsp mutant cells, cAMP HTRF, 30 min; Potency, µM (top dose mostly 76.9 µM), actives largely listed as activators; 340,000 tested, 0.13% active; AID 624287; active = well fitted activation curve with a large enough effect; inconclusive = small, poorly fitted or top-dose-only effect, or another doubt; inactive = no such curve, though single readings can be large or run the other way; cell line not stated here;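 also: phosphodiesterase inhibitor Ro 20-1724 added with compounds to block cAMP breakdown; nearly all actives have a fitted effect of over 60% in size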
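Cells stably selected in G418 were plated at 2000/well, grown 16-24 hr, then given compounds in DMSO with the PDE inhibitor […] (300 uM solution added) for 30 min at 37C; cAMP was read by HTRF.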
Of the large screens only hits and unclear results are named; the others gave an inactive call; ! = a repeat was not active. The list is not random: actives were taken first. Their share in the collection is about 0.9%.

S=c1[nH]ccc2ccccc12	gsp agonist 5µM (no result: RXFP1 ag)
O=C(Cc1c(F)c(F)c(F)c(F)c1F)Nc1nc(-c2ccccc2)cs1	RXFP1 antag -65
CCN1CCN(CCCNC(=O)Cn2nc(C)n3c(cc4c(OC)cccc43)c2=O)CC1	none (no result: gsp antag, gsp agonist)
O=C(c1ccccc1)c1ccc2nc(-c3ccco3)c(-c3ccco3)nc2c1	RXFP1 antag -90.4
CC1=NN(c2ccccc2)C(=O)/C1=C/c1cccc(C)c1	none
Cc1ccc(N=Cc2cc(Cc3ccccc3Cl)cc([N+](=O)[O-])c2O)c(O)c1	RXFP1 antag -96
O=C(Nc1cccc(-c2cnc3ccccc3n2)c1)C1CC(=O)N(c2ccccc2)C1 (centres undefined)	RXFP1 antag -73, gsp antag inconclusive
Cc1ccccc1-c1noc(-c2ccc(N3CCCCC3)c([N+](=O)[O-])c2)n1	none (no result: RXFP1 antag, gsp antag, gsp agonist)
CN=c1scc(-c2ccccc2F)n1/N=C/c1ccc(O)c(O)c1O	RXFP1 antag -65
CC(OC(=O)/C(C#N)=C/c1ccc(N(C)C)cc1)C(=O)N(C)c1ccccc1 (centres undefined)	gsp antag 25µM
CC(C)N=c1scc(-c2cccs2)n1/N=C/c1ccc(O)c(O)c1O	RXFP1 antag -63
CCOC(=O)c1sc(=NC(=O)c2cccs2)n(C)c1C	RXFP1 ag 28µM
CN(Cc1ccccc1F)c1nc(-c2cccnc2)nc2ccccc12	RXFP1 antag -67, gsp antag inconclusive
CC(c1ccccc1)N1CCC(CNC(=S)Nc2cccc(Cl)c2)C1 (centres undefined)	RXFP1 antag inconclusive, gsp agonist 28µM
O=C(NC1CC(=O)N(c2ccc(Cl)cc2)C1)C1CCCCC1 (centres undefined)	none (no result: gsp antag, gsp agonist)
CCOC(=O)c1c(/N=C/N(C)C)sc(C)c1C	none
CCCCCS(=O)(=O)c1oc(-c2cccs2)nc1S(=O)(=O)c1ccc(C)cc1	none (no result: gsp antag, gsp agonist)
Cc1ccc(C(=O)Nc2nnc(COc3ccccc3)s2)cc1	RXFP1 ag inconclusive, gsp agonist inconclusive
CC(Sc1ncnc2c1cnn2-c1ccccc1)C(=O)NCC1CCCO1 (centres undefined)	none
Cc1noc(C)c1C(=O)OCC(=O)c1c(N)n(CC(C)C)c(=O)n(C)c1=O	gsp agonist 31.6µM
COc1ccc(OC)c(CCNC(=O)c2ccc3c(c2)N(Cc2ccc(C)cc2)CCS3)c1	none (no result: gsp antag, gsp agonist)
COc1cccc(CC2(CO)CCCN(Cc3ccc(C)s3)C2)c1 (centres undefined)	RXFP1 antag -78
O=C(OCc1cc(=O)n2nc(-c3cccs3)sc2n1)c1cccc(F)c1	none (no result: RXFP1 antag, gsp antag, gsp agonist)
CN(C)c1ccc(C(C(=O)NCC2CCCO2)N(C(=O)c2snc(C(N)=O)c2N)c2ccccc2)cc1 (centres undefined)	RXFP1 ag inconclusive, gsp agonist inconclusive
CC1Cc2cc(S(=O)(=O)CCC(=O)Nc3ccc(Cl)cc3F)ccc2N1C(=O)C1CC1 (centres undefined)	none (no result: gsp antag, gsp agonist)
Cc1nc(C)c(CCNS(=O)(=O)c2ccc(F)cc2)s1	none (no result: RXFP1 antag, gsp antag, gsp agonist)
CC(C)[C@H](NC(=O)c1ccccc1)C(=O)OCC(=O)/C=C1/N(C)c2ccccc2C1(C)C	gsp antag 35µM
Cc1ccc(-c2nn(-c3ccccc3)cc2CO)cc1	none
CCN(C(=O)CSc1nc(C)nc2sc(C)c(C)c12)C1CCS(=O)(=O)C1 (centres undefined)	gsp agonist inconclusive
CCN1C(=O)/C(=C/c2cn(-c3ccccc3)nc2-c2cccnc2)SC1=S	gsp antag inconclusive (no result: RXFP1 ag)
O=C(O)CSc1ccnc2cc(Cl)ccc12	RXFP1 ag 13µM
CCN(CC)S(=O)(=O)c1ccc2c(c1)N(CC(=O)Nc1ccc(F)cc1)C(=O)CO2	none (no result: gsp antag, gsp agonist)
COc1cc(/C=C2\SC(=S)NC2=O)ccc1OS(=O)(=O)c1ccccc1	none (no result: RXFP1 antag, gsp antag, gsp agonist)
COc1ccc(S(=O)(=O)Nc2cccc(-c3ccc(N4CCCCCC4)nn3)c2)cc1OC	gsp antag 25.1µM
Cc1cccc(NC(=O)CSc2nc3ccc(NC(=O)c4ccccc4)cc3s2)c1	none (no result: RXFP1 antag, gsp antag, gsp agonist)
CCOC(=O)c1c(C)[nH]c(C(=O)COC(=O)/C=C/c2ccc3c(c2)OCO3)c1C	none
O=c1oc2ccccc2c(Nc2ccc(F)cc2)c1[N+](=O)[O-]	gsp antag inconclusive
COC(=O)COc1ccc(NS(=O)(=O)c2cccc([N+](=O)[O-])c2)cc1	RXFP1 antag -65.8, gsp antag inconclusive
Cc1cc(C)cc(OCC(=O)N(Cc2ccc(C)o2)C2CCS(=O)(=O)C2)c1 (centres undefined)	none (no result: gsp antag, gsp agonist)
CCCCn1c(=O)c2oc3ccccc3c2n(Cc2cccc(F)c2)c1=O	none (no result: gsp antag, gsp agonist)
CC(=O)N1CC(=O)N=C1SCC(=O)Nc1nc(C)c(-c2ccccc2)s1	RXFP1 antag -109.8, gsp antag inconclusive
COc1ccc(NC(=O)CSc2ccc3nnc(-c4cccnc4)n3n2)cc1OC	RXFP1 ag 17.8µM, gsp agonist inconclusive
Cc1ccc(C(=O)NC(=S)Nc2nc(-c3cccc([N+](=O)[O-])c3)cs2)c(Cl)c1	RXFP1 antag -89
Cc1ccc(NC(=O)c2oc3ccccc3c2NC(=O)Cc2ccccc2)cc1	none (no result: RXFP1 antag, gsp antag, gsp agonist)
O=C(Cc1ccc(S(=O)(=O)N2CCOCC2)s1)Nc1ccc2c(c1)CCC2	none
O=C(Nc1ccc2c(c1)OCO2)c1cccc(S(=O)(=O)N2CCCC2)c1	gsp antag inconclusive, gsp agonist inconclusive
CSc1ncc(C(=O)NCc2ccccc2)c(-c2ccccc2)n1	none (no result: gsp antag, gsp agonist)
COc1ccc(-c2csc3ncnc(N4CCN(Cc5ccccc5)CC4)c23)cc1	none
COc1cc(C2C(C(=O)c3ccc(C)o3)=C(O)C(=O)N2CCN2CCOCC2)ccc1OCCC(C)C (centres undefined)	RXFP1 ag 16µM
COc1ccc(C(=O)/C=C/C(=O)N(CC(=O)NC2CCCCC2)Cc2ccccc2OC)c(O)c1	none (no result: gsp antag)
Cn1cccc1-c1cc(C(=O)N/N=C/c2cc(Br)ccc2O)[nH]n1	RXFP1 antag -61, gsp antag inconclusive
Cc1ccc(NC(=O)Cn2cc(C(=O)C3CC3)c3ccccc32)cc1	RXFP1 ag 10µM!
CC(C)Cn1c(N)c(C(=O)COC(=O)c2cccc(Cl)c2)c(=O)n(C)c1=O	gsp antag 50.1µM
CC(=O)OCC(=O)[C@@]12N=C(C)O[C@@H]1C[C@H]1[C@@H]3CCC4=CC(=O)C=C[C@]4(C)[C@H]3[C@@H](O)C[C@@]12C	none (no result: RXFP1 ag, gsp antag, gsp agonist)
COc1cc2nc(Nc3ccc(C)c(C)c3)nc(N)c2cc1OC	RXFP1 antag -110!
O=c1cc(-c2ccccc2)[nH]n1-c1ccccc1	RXFP1 antag -73 (no result: RXFP1 ag)
O[C@@H](COc1cccc2ncccc12)CN1CCN(C2c3ccccc3[C@@H]3[C@H](c4ccccc42)C3(F)F)CC1 (some centres undefined)	none (no result: RXFP1 ag, gsp antag, gsp agonist)
COC(=O)c1ccc(N2NC(=O)/C(=C/c3cc(OC)c(OC)c(OC)c3)C2=O)cc1	gsp antag 12.6µM, gsp agonist inconclusive
CCC(Oc1ccc(F)cc1)C(=O)Nc1nc2c(s1)CCCC2 (centres undefined)	RXFP1 antag -117 (no result: gsp antag, gsp agonist)
Cc1ccc(OCc2nnc(NC(=O)c3cccnc3)s2)cc1	gsp antag 7.9µM
COc1ccc(-c2csc(N(CCCN(C)C)C(=O)c3ccc(C(C)(C)C)cc3)n2)cc1	RXFP1 antag -65.1
